Reference: PubChem BioAssay (NCI)
The panel holds about 83,000 compounds, 20% with a hit somewhere; the sample as a whole holds those more often.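 The endpoint reported here, percent growth, reads 100 for growth as untreated, 0 for no net growth and -100 for all cells dead.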 Calls of active or inactive are those of the source. The calls were made as follows: active = growth percent below 10; inactive = the rest.

Tested on: SF-539 CNS
Assay: NCI-60 one-dose screen, 48 h (100 = growth as untreated, 0 = no growth, -100 = all killed)
Conditions: 10 µM

| Structure (SMILES) | growth |
| --- | --- |
| O=C1/C(=C\c2cn(C(=O)c3ccc(Cl)cc3)c3ccccc23)c2ccccc2N1C(=O)c1ccc(Cl)cc1 | 67.3% (inactive) |
| Cc1ccc(Nc2cc(C)nc(NCCCNc3ccnc4cc(Cl)ccc34)n2)cc1 | -96.9% (active) |
| COc1ccc(-c2nnc(-c3c(-c4ccccc4)nc4ncccn34)o2)cc1OC | 94.5% (inactive) |
| Oc1[nH]c2cc(Cl)ccc2c1/C=c1/ccc2c(c1)N=C(c1cc(F)cc(F)c1)N=2 | 3.76% (active) |
| Cc1cc(N(CCCNc2ccnc3cc(Cl)ccc23)Cc2ccc3c(c2)OCO3)nc(N2CCOCC2)n1 | -72.9% (active) |
| COc1cc(/C=N/NC(=O)c2ccccc2Nc2ccnc(C(F)(F)F)c2)ccc1O | 112% (inactive) |
| Cc1cc(N(CCCNc2ccnc3cc(Cl)ccc23)Cc2ccc3c(c2)OCO3)nc(N2CCCCC2)n1 | -87.7% (active) |
| Clc1ccc2c(NCCCNc3nccc(Nc4ccc(Br)cc4)n3)ccnc2c1 | -93.1% (active) |
| Cc1cc(N(CCCNc2ccnc3cc(Cl)ccc23)Cc2cccs2)nc(Cl)n1 | 56.3% (inactive) |
| Clc1ccc(Nc2ccnc(NCCCNc3ccnc4cc(Cl)ccc34)n2)cc1 | -96.8% (active) |
| Cc1cc(Cl)nc(N(CCCNc2ccnc3cc(Cl)ccc23)Cc2cccs2)n1 | 3.33% (active) |
| CCCCN(CCCC)c1cc(C(=O)CCCCCN)c2ccccc2n1 | 83.6% (inactive) |
| COc1ccc(-c2nc3sccn3c2-c2nc3c([nH]2)C(=O)c2ccccc2C3=O)cc1 | 98% (inactive) |
| CN(C)CCNC(=O)c1cccn2c(=O)c3cc4ccccc4cc3nc12 | 1.59% (active) |
